# GIRK2 act – Activates human GIRK2-containing potassium channels | HEK293 GIRK2/NPY4 cells, thallium flux fluorescence | P48051 | activation (% efficacy), % for hits at 37.5 µM | 34,000 tested, under 10 active;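 active means primary screen hit, no activity in plain HEK293 cells, and in GIRK2-only cells above 5% efficacy rising with concentration; inactive means the rest, including fluorescent compounds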;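 further: efficacy is normalized control-subtracted fluorescence 15 s after thallium addition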
# GluA2 TARP mod – modulates AMPAR-stargazin complexes | HEK293 GluA2+stargazin, membrane potential dye (FDSS), glutamate EC50; hits were called plate by plate, in both directions | calls only at 30 µM | O88602+P19491 | AID 1259245 | actives 3.5% (n = 40,000);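 active means any of four per-well response measures lying three or more SD from its plate-wide compound average, in either direction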
# Target sequence (O88602 whole entry, looked up): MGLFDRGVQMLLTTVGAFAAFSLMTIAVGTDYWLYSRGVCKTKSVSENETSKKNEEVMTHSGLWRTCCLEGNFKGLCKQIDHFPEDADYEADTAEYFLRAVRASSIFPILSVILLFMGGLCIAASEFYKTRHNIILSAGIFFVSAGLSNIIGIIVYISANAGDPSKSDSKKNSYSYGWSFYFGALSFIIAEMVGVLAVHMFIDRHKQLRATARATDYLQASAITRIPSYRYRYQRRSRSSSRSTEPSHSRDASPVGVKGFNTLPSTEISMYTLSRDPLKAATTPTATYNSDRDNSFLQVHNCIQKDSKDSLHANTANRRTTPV
# Target sequence (P19491 whole entry, looked up): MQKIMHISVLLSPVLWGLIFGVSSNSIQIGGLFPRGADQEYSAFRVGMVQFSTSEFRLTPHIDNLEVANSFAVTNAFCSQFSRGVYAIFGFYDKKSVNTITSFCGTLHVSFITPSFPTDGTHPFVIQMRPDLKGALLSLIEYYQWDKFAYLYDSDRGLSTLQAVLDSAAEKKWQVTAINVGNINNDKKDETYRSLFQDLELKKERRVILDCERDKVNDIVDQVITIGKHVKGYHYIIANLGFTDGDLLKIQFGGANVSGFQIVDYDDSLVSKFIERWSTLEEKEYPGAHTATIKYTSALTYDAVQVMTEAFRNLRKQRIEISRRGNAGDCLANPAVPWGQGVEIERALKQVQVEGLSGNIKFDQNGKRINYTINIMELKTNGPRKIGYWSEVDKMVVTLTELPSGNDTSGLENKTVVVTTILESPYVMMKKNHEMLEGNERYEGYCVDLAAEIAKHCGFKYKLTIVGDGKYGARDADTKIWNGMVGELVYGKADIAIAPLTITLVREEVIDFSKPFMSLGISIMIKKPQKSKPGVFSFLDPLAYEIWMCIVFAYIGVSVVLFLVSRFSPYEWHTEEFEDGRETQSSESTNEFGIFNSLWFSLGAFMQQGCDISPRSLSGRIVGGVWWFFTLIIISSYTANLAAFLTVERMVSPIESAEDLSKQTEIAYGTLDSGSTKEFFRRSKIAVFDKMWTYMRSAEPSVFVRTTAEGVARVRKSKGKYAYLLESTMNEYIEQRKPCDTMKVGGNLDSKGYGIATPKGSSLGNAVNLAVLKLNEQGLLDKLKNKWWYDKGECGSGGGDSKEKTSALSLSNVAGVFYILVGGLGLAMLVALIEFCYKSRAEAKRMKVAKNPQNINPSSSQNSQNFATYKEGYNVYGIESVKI
# An asterisk follows results filed as active; i = inactive; nt = not tested or not shown; + = active, no number; ! = a repeat was not active. Many of the other results were omitted from the sample, so hits are more common in it than they were.
SMILES,GIRK2 act,GluA2 TARP mod
O=C(NCC1(O)CCOCC1)C(=O)Nc1ccc(F)c(F)c1,i,+
O=C(Cn1nc(S(=O)(=O)c2ccccc2)ccc1=O)Nc1ccc(Cl)cc1,i,+
COc1ccc(F)cc1S(=O)(=O)NCC1COC2(CCCCC2)O1 (stereo not given),i,i
O=C(C1CCCCC1)N1CCN(c2ccc(-c3ccncc3)nn2)CC1,i,i
COc1cccc2cc(-c3nnc(NC(=O)c4ccccc4)o3)oc12,nt,i
CC(=O)Cn1c(-c2ccccc2)cn2c3c(=O)n(C)c(=O)n(C)c3nc12,i,i
CCc1nc(SCC(=O)N(CC)CC)c(C#N)c2c1CCCC2,nt,+
Cc1cccc(Nc2ccc(N3CCN(C(=O)c4ccccc4)CC3)nn2)n1,i,nt
CN(C1CCCC1)S(=O)(=O)c1ccc(C(=O)Nc2ccc3c(c2)OCO3)cc1,nt,i
Cc1cc(-c2nnc(NC(=O)C3CCCCN3S(=O)(=O)c3cccs3)o2)n(C)n1 (stereo not given),i,i
O=C(CCS(=O)(=O)c1ccccc1)Nc1cc(-c2ccccc2)nn1CCO,i,i
CCOC(=O)Cc1csc(NC(=O)Cc2cc(-c3ccc(F)cc3)on2)n1,i,i
Cc1cnn(C)c1C(=O)Nc1nnc(-c2ccnn2C)o1,i,i
Cc1ccc(-c2nnc(NC(=O)c3cccc(Oc4ccccc4)c3)o2)c(C)c1,nt,i
CCC(=O)N1CCN(c2ncnc3c2nnn3-c2cccc(OC)c2)CC1,nt,i
Cn1c(=O)c2cc(C(=O)N3CCN(c4ccccc4)CC3)sc2n(C)c1=O,nt,i
O=[N+]([O-])c1ccc(C2=NCCN2)cc1,nt,+
CC1Cc2cc(-c3cc(CC(=O)NC4CCCC4)no3)ccc2O1 (stereo not given),i,+
COC(=O)Nc1nc(CC(=O)N2CCN(c3ccccc3)CC2)cs1,i,nt
O=C(CSc1nc(=O)n(CCCO)c2c1CCC2)Nc1ccc(F)c([N+](=O)[O-])c1,i,i
O=S(=O)(NCC1CCN(C2CCCC2)CC1)c1ccc(F)cc1F,i,i
CN(C)CC(O)COC1CC2CCC1(C)C2(C)C (stereo not given),i,i
COc1ccc(CCC(=O)Nc2ccc3c(c2)N(C(=O)c2ccccc2)CCC3)cc1,nt,i
O=C(CSc1nc(-c2ccccc2)nc2c1CCCC2)N1CCOCC1,nt,+
COc1ccc(OCC(O)Cn2c(N3CCN(C)CC3)nc3c2c(=O)n(C)c(=O)n3C)cc1 (stereo not given),nt,+
SMILES,GIRK2 act,GluA2 TARP mod
COc1ccc(F)cc1S(=O)(=O)N1CCCCCC1,nt,i
CCCc1cc(NCC2CCCO2)n2c(nc3ccccc32)c1C#N (stereo not given),i,+
CCc1nc2sc(C(c3ccc(F)cc3)N3CCCCC3)c(O)n2n1 (stereo not given),i,i
CN(c1ccsc1C(=O)Nc1ccc2c(c1)OCCO2)S(=O)(=O)c1ccccc1,i,+!
CCOC(=O)CN1C(=O)CN(C(=O)c2ccccc2)C1=S,nt,+
Cc1ccc(S(=O)(=O)N(C)CCCC(=O)O)c(C)c1N(C)S(=O)(=O)c1ccccc1,nt,i
COc1ccc(C(=O)Nc2nnc(-c3ccncc3)o2)cc1OC,nt,+
COc1cc(C(=O)NC(=S)N2CCc3ccccc32)cc(OC)c1OC,i,i
COCCNC(=O)CCc1csc(NC(=O)c2ccc[nH]c2=O)n1,i,+
O=C(NCC(c1cccc2ccccc12)N1CCOCC1)c1ccc(Br)o1 (stereo not given),i,+
Cc1cc(=O)n2c(-c3cccc(NS(=O)(=O)c4ccc(Cl)s4)c3)csc2n1,i,i
CCN1CC(c2nc3ccccc3n2Cc2c(Cl)cccc2Cl)CC1=O (stereo not given),nt,+
CS(=O)(=O)c1ccc2nc(NC(=O)Cn3cccn3)sc2c1,i,i
O=C(NCC(c1ccco1)N1CCOCC1)NC1CCCCC1 (stereo not given),i,i
Cc1cc(C)n(CCNC(=O)c2ccc(N3CCCC3)nn2)n1,i,i
O=C(NCc1n[nH]c(=O)c2ccccc12)c1cccc(-n2cnnn2)c1,i,+
CCOC(=O)C1CCN(C(=O)Cc2csc(Nc3cccc(C(F)(F)F)c3)n2)CC1,i,+
CSc1nn(CC(=O)Nc2ccc3c(c2)OCO3)c(N)c1S(C)(=O)=O,i,i
COc1cc(N2CCN(S(=O)(=O)c3c(C)noc3C)CC2)nc(OC)n1,i,i
O=C(Cc1ccc(NC(=O)C23CC4CC(CC(C4)C2)C3)cc1)N1CCOCC1,i,nt
COc1ccc(C)c2sc(N(CCCN(C)C)C(=O)c3ccnn3C)nc12,nt,i
Cn1c(=O)c2c(ncn2CC(=O)NCc2ccccc2)n(C)c1=O,nt,+
Cc1cccc(NC(=O)CSc2nc3nc(C)cc(C)c3c(=O)[nH]2)c1,nt,i
COc1cccc(-c2cc(CC(=O)N3CCOCC3)no2)c1,i,i
COc1cccc(C(CNC(=O)c2ccc([N+](=O)[O-])cc2)N2CCOCC2)c1 (stereo not given),i,i
SMILES,GIRK2 act,GluA2 TARP mod
COC(=O)C1=C(CS(=O)(=O)c2cc(Cl)ccc2OC)NC(=O)NC1c1ccccc1 (stereo not given),i,+
CC1Cc2c(NC(=O)c3cc(Cl)ccc3Cl)nn(C)c2NC1=O (stereo not given),i,i
COc1cc(OC)c(-c2cc(C(=O)O)c3[nH]c(-c4ccccc4)nc3n2)cc1OC,i,nt
S=c1nc(-c2ccc(Br)cc2)n(Cc2ccco2)c2c1CCCC2,nt,+
O=C(Nc1cccc(C(F)(F)F)c1)C1CCCN(C(=O)Nc2cccs2)C1 (stereo not given),i,+
CS(=O)(=O)N1CCC(Cn2c(C(F)(F)F)nc3ccccc32)CC1,i,i
COc1cc(OC)cc(C2=NC3(CCCC3)N(C(=O)c3cc(OC)c(OC)c(OC)c3)C2=S)c1,i,i
CCc1c(C)nc(SCC(=O)Nc2cc(C(F)(F)F)ccc2Cl)[nH]c1=O,nt,+
CCOc1cccc2cc(C(=O)N(C)C)c(=O)oc12,i,i
COc1ccc(S(=O)(=O)N2CCCc3cc(NS(=O)(=O)Cc4ccc(C)cc4)ccc32)cc1,nt,i
COc1ccc(CCS(=O)(=O)Nc2ccc3c(c2)N(C(=O)c2ccco2)CC3)cc1,i,i
Cc1ccc(C)c(S(=O)(=O)N2CCN(c3ccc(C)c(C)c3)CC2)c1,nt,i
Cc1cc(C)nc(Nc2nc(N)c3ccccc3n2)n1,nt,+
Cn1cccc1C(CNC(=O)Nc1c(F)cccc1F)N1CCCC1 (stereo not given),i,i
CC(C(=O)Nc1cc(Cl)ccc1O)N1C(=O)c2ccccc2S1(=O)=O (stereo not given),i,+
O=C(Nc1cc(-c2ccco2)nn1-c1nc2c(c(=O)[nH]1)CCC2)C1CC1,i,+
Cc1ccc(Cl)cc1N1CCN(C(=O)C2CC(=O)c3ccccc32)CC1 (stereo not given),i,+
Cc1ccccc1-c1ccc(N2CCC(C(=O)NCc3ccco3)CC2)nn1,i,+
